Test [1] is described as follows: Cellular Toxicity (caspase-3) Jurkat (AID 655).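 Further: cells exposed to compound for 16 h at 37 °C before reading.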 Further: potency means the concentration at half of the fitted maximal effect. The settings on record: Jurkat caspase-3 activation, luminescence; series mostly up to 92.2 µM. The essentials:
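5000 Jurkat cells/well; compound 16 hr, 37 °C; Caspase-Glo 3/7 added, 20 min RT; luminescence read. Norm: DMSO = 0%, tamoxifen 100 uM = 100%. AC50, Hill model.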

Test [2] in a line: Cellular Toxicity (caspase-3) HUV-EC-C (AID 656). The settings on record: HUV-EC-C cells, caspase-3 activation (apoptosis), vehicle = 0, 100 µM tamoxifen = 100%; series mostly up to 92.2 µM. The essentials:
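qHTS; HUV-EC-C, 1000 cells/well; 5 hr settle, 16 hr cmpd, 37°C; Caspase-Glo 3/7, 20 min RT; luminescence. Norm: DMSO = 0%, tamoxifen 100 uM = 100%. Hill-fit AC50.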

Test [3] in a line: Cellular Toxicity (caspase-3) SHSY5Y (AID 657). The following applies: SH-SY5Y caspase-3 activation, DMSO zero, 10 µM staurosporine = 100%; series mostly up to 91.7 µM. The essentials:
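qHTS, SH-SY5Y, 1500 cells/well, 5 h pre-incubation 37 °C; compound 16 h 37 °C; Caspase-Glo 3/7 1 h RT; luminescence. Norm.: DMSO = 0, 10 uM staurosporine = 100%. Hill fit → AC50.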

Test [4] is described as follows: Cellular Toxicity (caspase-3) BJ (AID 658). The following applies: BJ fibroblasts, luminescence, normalized: DMSO 0%, staurosporine 100%; series mostly up to 91.7 µM. Summed up: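 BJ human foreskin fibroblasts, 1000 cells/well, treated 16 hours at 37 °C in complete medium; caspase 3/7 activity by Caspase-Glo luminescence after 1 hr at room temperature. Normalized to DMSO and 10 uM staurosporine; AC50 from Hill fits.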

Test [5] can be described thus: Cellular Toxicity (caspase-3) MRC-5 (AID 659). The following applies: MRC-5 cells, luminescence, normalized: DMSO 0%, 10 µM staurosporine 100%; series mostly up to 91.7 µM. Summed up: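 MRC-5 human normal lung fibroblasts, 1500 cells/well, treated 16 h at 37 °C in complete medium. Caspase 3/7 measured by Caspase-Glo luminescence after 1 h at room temperature. Normalized to DMSO and 10 uM staurosporine; AC50 from Hill fit.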

A short description of test [6]: Cellular Toxicity (caspase-3) Mesangial (AID 660).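 Further: combined caspase 3 and 7 activity read by Caspase-Glo luminescence.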 The following applies: mesangial cells, normalized: DMSO 0%, 100 µM tamoxifen 100%; series mostly up to 91.7 µM. Summed up: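 Mesangial cells, 1000/well, 5 h settle at 37 °C; compound 16 h, 37 °C; Caspase-Glo 3/7 reagent 20 min RT; luminescence. Norm.: DMSO = 0%, tamoxifen 100 uM = 100%. AC50, Hill fit.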
A short description of test [7]: Cellular Toxicity (caspase-3) SK-N-SH (AID 661). Further: potency means the concentration at half of the fitted maximal effect. The settings on record: SK-N-SH caspase-3 activation, qHTS; series mostly up to 91.7 µM. The essentials: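 Human neuroblastoma SK-N-SH, 1500 cells/well, 5 hr pre-incubation, then compound 16 hr, 37 °C. Caspase-Glo 3/7 reagent, 1 hr RT, luminescence. Norm. to DMSO/10 uM staurosporine; Hill-fit AC50.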
Test [8] is described as follows: Cellular Toxicity (caspase-3) H-4-II-E (AID 663).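 Further: cells exposed to compound for 16 hr before readout.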 The settings on record: H-4-II-E rat hepatoma, scaled: DMSO 0%, 100 µM tamoxifen 100%; series mostly up to 92.2 µM. Summed up: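 Rat hepatoma H-4-II-E cells (1500/well) plated 5 hr, then exposed to compound titrations for 16 hr at 37 °C. Caspase-Glo 3/7 luminescence read after 20 min at RT; data normalized to DMSO and 100 uM tamoxifen, AC50 from Hill fits.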

Test [9] can be described thus: Cellular Toxicity (caspase-3) Hek293 (AID 664).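 Further: cells exposed to compound for 16 h at 37 °C before readout.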 Further: potency means the concentration at half of the fitted maximal effect. The following applies: HEK293 caspase-3 activation; caspase-3 activation: at 92.2 µM (top of the series), DMSO = 0%, 100 µM tamoxifen = 100%. The essentials: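 Cells plated, 5 hr at 37 °C; compounds added; 16 hr at 37 °C; Caspase-Glo 3/7 reagent, 20 min RT; luminescence read. Activation expressed relative to DMSO and 100 uM tamoxifen, AC50 by Hill model.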

Test [10] in a line: Cellular Toxicity (caspase-3) N2a (AID 665).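 Further: compound exposure lasted 16 h at 37 °C before readout.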 The following applies: N2a cells, luminescence, normalized: DMSO 0%, 10 µM staurosporine 100%; series mostly up to 92.2 µM. Summed up:
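N2a cells, 1500/well, 5 h settle at 37 °C; cpd 16 h, 37 °C; Caspase-Glo 3/7, 1 h RT; luminescence. Norm: DMSO = 0, 10 uM staurosporine = 100%. AC50, Hill fit.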

Structures are written as SMILES. Several values for one entry are separate records, joined by “and”; a condition that tells them apart may be missing. Identical values can stand only once. Records with an inconclusive call do not appear. Activity calls are given as the source filed them. The call rests on the fitted dose curve; in most records, active means well fitted curve in the direction sought with a large enough effect; inconclusive means small, poorly fitted or top-dose-only effect, or another doubt; inactive means no such curve, though single readings can be large; an effect the other way counts as inactive or inconclusive.

Regarding `COc1ccc2c(c1)c(CC(=O)O)c(C)n2C(=O)c1ccc(Cl)cc1`, the Potency entry in test [1], in [7] and in test [9] was “inactive” throughout. Further, the compound was called inactive in test [2], in test [3], in test [4], in [5], in [6] and in [8]. For the same compound, the compound was called inactive in test [10].

For the compound `Nc1ccn([C@H]2CC[C@@H](CO)O2)c(=O)n1`, the Potency result in test [1], in test [7] and in [9] was “inactive” throughout. Also, the outcome in test [2], in test [3], in [4], in [5], in test [6] and in test [8] was inactive. In addition, in test [10], the compound was called inactive.

In the case of `CC(C)NCC(O)c1ccc(O)c(O)c1` (stereo not given), the Potency result in [1], in [7] and in test [9] was “inactive” in each case. Moreover, the outcome in [2], in test [3], in [4], in test [5], in test [6] and in test [8] was inactive. Moreover, the outcome in test [10] was inactive.

With `O=c1[nH]cc(F)c(=O)[nH]1`, the Potency result in [1], in test [7] and in test [9] was “inactive” in each case. For the same compound, the result in test [2], in [3], in test [4], in test [5], in [6] and in [8] was inactive. The call in test [10] was inactive.

As to `COc1ccc2[nH]cc(CCNC(C)=O)c2c1`, the Potency result in test [1], in test [7] and in test [9] was “inactive” in each case. Also, the call in test [2], in [3], in test [4], in test [5], in test [6] and in test [8] was inactive. Moreover, the result in [10] was inactive.

With `COc1ccc(CCN(C)CCCC(C#N)(c2ccc(OC)c(OC)c2)C(C)C)cc1OC` (stereo not given), the Potency result in test [1], in test [7] and in [9] was “inactive” each time. For the same compound, the outcome in [2], in test [3], in test [4], in test [5], in test [6] and in test [8] was inactive. Also, in test [10], the result was inactive.

With `CC(COc1ccccc1)N(CCCl)Cc1ccccc1` (stereo not given), the compound was classed as inactive in [2], in [3], in test [5], in test [6] and in [8]. Moreover, the Potency in test [9] is 31.6 µM (active).

`Cc1cn([C@H]2C=C[C@@H](CO)O2)c(=O)[nH]c1=O`: the Potency entry in test [1], in test [7] and in test [9] was “inactive” in each case. Moreover, the compound was classed as inactive in [2], in [3], in test [4], in test [5], in [6] and in test [8]. For the same compound, the call in test [10] was inactive.

Regarding `Cn1c(=O)c2c(ncn2C)n(C)c1=O`, the Potency entry in [1], in test [7] and in test [9] was “inactive” each time. The compound was classed as inactive in [2], in [3], in test [4], in [5], in [6] and in test [8]. For the same compound, the compound was classed as inactive in test [10].

Turning to `Nc1c2c(nc3ccccc13)CCCC2`, the Potency entry in test [1], in [7] and in [9] was “inactive” throughout. The compound was classed as inactive in test [2], in [3], in [4], in test [5], in test [6] and in test [8]. Moreover, in test [10], the result was inactive.

On to `CCC1(c2ccccc2)C(=O)NCNC1=O`, for which the Potency entry in test [1], in test [7] and in test [9] was “inactive” each time. Also, the result in [2], in [3], in test [4], in test [5], in [6] and in [8] was inactive. Further, in [10], the compound was called inactive.

`Cc1ccc(-c2cc(C(F)(F)F)nn2-c2ccc(S(N)(=O)=O)cc2)cc1`: the Potency entry in test [1], in [7] and in test [9] was “inactive” in each case. Moreover, the call in [2], in test [3], in [4], in [5] and in test [10] was inactive.

Turning to `N[C@@H](Cc1c[nH]c2ccc(O)cc12)C(=O)O`, the Potency entry in test [1], in test [7] and in test [9] was “inactive” throughout. For the same compound, the compound was classed as inactive in [2], in test [3], in test [4], in [5], in test [6] and in [8]. The compound was classed as inactive in test [10].

Turning to `Cn1c(=O)c2[nH]cnc2n(C)c1=O`, the Potency result in test [1], in test [7] and in test [9] was “inactive” throughout. Besides, the result in [2], in [3], in [4], in [5], in test [6] and in test [8] was inactive. Also, the compound was called inactive in [10].

With `NS(=O)(=O)c1cc2c(cc1Cl)NCNS2(=O)=O`, the Potency result in test [1], in test [7] and in test [9] was “inactive” throughout. The outcome in test [2], in [3], in test [4], in test [5], in test [6] and in [8] was inactive. In addition, in test [10], the compound was called inactive.

With `COc1cc2c(c(OC)c1OC)-c1ccc(OC)c(=O)cc1[C@@H](NC(C)=O)CC2`, the Potency in test [1] is 3.98 nM (active) and 3.16 nM (active); in test [7] it was 200 nM (active) and 251 nM (active). In addition, the outcome in test [2], in test [3], in [4], in test [5], in [6] and in test [8] was inactive. Also, the outcome in test [10] was inactive. For the same compound, the Potency entry in [9] was “inactive”.

With `Cc1cn([C@H]2C[C@H](N=[N+]=[N-])[C@@H](CO)O2)c(=O)[nH]c1=O`, the Potency entry in [1], in test [7] and in test [9] was “inactive” each time. The result in [2], in test [3], in test [4], in test [5], in test [6] and in [8] was inactive. The call in test [10] was inactive.

Take `Clc1ccc(C(c2ccccc2Cl)C(Cl)Cl)cc1` (stereo not given): the Potency result in [1] was “inactive”. Moreover, the compound was called inactive in [2], in [3], in [4], in test [5] and in test [6]. Also, the caspase-3 activation in test [9] is 133% (active).

`CC(C)C(=O)Nc1ccc([N+](=O)[O-])c(C(F)(F)F)c1`: the Potency entry in [1], in test [7] and in [9] was “inactive” throughout. Moreover, the compound was called inactive in test [2], in test [3], in test [4], in test [5], in test [6] and in test [8]. Besides, in [10], the compound was classed as inactive.

In the case of `O=c1c(-c2ccc(O)cc2)coc2cc(O)cc(O)c12`, the Potency result in test [1], in test [7] and in test [9] was “inactive” in each case. Further, the compound was called inactive in [2], in [4], in test [5], in test [6], in [8] and in test [10].

As for `NCCS(=O)(=O)O`, the Potency entry in test [1], in test [7] and in [9] was “inactive” throughout. For the same compound, the result in test [2], in [3], in [4], in [5], in [6] and in test [8] was inactive. The compound was called inactive in [10].

Values taken from PubChem BioAssay (NCATS).
